# According to PubChem BioAssay:
# Target: Torsin-1A (Homo sapiens) (UniProt O14656)
# Assay: torsin A binders from cell lysate, primary screen, small-molecule microarray, wild-type, 635/667 nm (AID 1149)
# Details: COS7 hTOR1A-WT lysate, 635 nm fluorescence, higher = more signal
# Chain of Torsin-1A (Homo sapiens) (O14656 whole entry, looked up): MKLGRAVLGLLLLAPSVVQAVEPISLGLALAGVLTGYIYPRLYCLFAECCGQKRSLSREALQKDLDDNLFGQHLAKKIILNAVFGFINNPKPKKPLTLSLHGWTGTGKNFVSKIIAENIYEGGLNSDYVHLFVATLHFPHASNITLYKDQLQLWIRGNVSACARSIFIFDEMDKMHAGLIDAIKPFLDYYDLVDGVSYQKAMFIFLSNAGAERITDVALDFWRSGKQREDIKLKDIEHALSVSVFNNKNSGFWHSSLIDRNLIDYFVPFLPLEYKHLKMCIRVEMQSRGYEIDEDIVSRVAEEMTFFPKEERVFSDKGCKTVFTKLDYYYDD
row,Compound,composite z-score
1,C=CCC(OC(C)=O)[C@@H]1[C@@H](N(Cc2cc3ccccc3o2)C(=O)c2ccc(-c3ccccc3)cc2)c2cc(OCCCO)ccc2N1C(=O)Cc1ccc(OC)cc1 (some centres undefined),-0.592
2,COCC(=C=CC[C@@H](O)c1ccc(OCCO)cc1)CCO,0.995
3,CC(C)(C)OC(=O)CC[C@]12N=C(c3ccc(OCCCO)cc3)O[C@H]1c1ccccc1N(Cc1ccccc1)C2=O,0.553
4,O=C1OCCC/C=C\[C@H]2OC34C=CCN(c5ccc6ccccc6c5)C(=O)[C@H]3N(CCCO)C(=O)[C@@H]4C12 (some centres undefined),-0.553
5,C=C/C=C/[C@@H]1C(=C)CN([C@@H](Cc2ccccc2)C(=O)OC)[C@H]1[C@@H](O)Cc1ccccc1,0.218
6,O=C1NC(=O)C2C1C=CC(C(O)c1ccccn1)N2Nc1ccc(Cl)cc1Cl (centres undefined),-0.117
7,CC(C)C[C@@H]1NC(=O)CNC(=O)[C@@]23C(=O)N[C@@H](Cc4ccccc4)C2[C@H](C)[C@@]2(C)O[C@H]2C3/C=C/C/C=C\CNC1=O (some centres undefined),1.09
8,CCOC(=O)C1=C[C@@H](c2ccccc2)N(S(=O)(=O)c2ccc(C)cc2)[C@H]1c1ccccc1,0.0157
9,[N-]=[N+]=NCc1ccccc1C[C@]1(C(=O)N2CCOCC2)COC(c2ccc(OCCCO)cc2)=N1,1.71
10,COCCOC(=O)N1C(=O)[C@@]2(c3cc(C#Cc4ccc(OC)cc4)ccc31)[C@H](C(=O)NC[C@H](O)c1ccccc1)[C@H]1C(=O)O[C@H](c3ccccc3)[C@H](c3ccccc3)N1[C@@H]2c1ccc(OCCO)cc1,0.161
11,COCCOC(=O)N1C(=O)[C@@]2(c3cc(C#CCC(C(=O)OC)C(=O)OC)ccc31)[C@H](c1ccc(OCCO)cc1)N1[C@H](c3ccccc3)[C@H](c3ccccc3)OC(=O)[C@H]1[C@@H]2C(=O)Nc1nc2ccccc2s1,0.212
12,COCCOC(=O)N1C(=O)[C@@]2(c3cc(C#CCNC(N)=O)ccc31)[C@H](c1ccc(O)cc1)N1[C@H](c3ccccc3)[C@H](c3ccccc3)OC(=O)[C@H]1[C@@H]2C(=O)N1CCN(c2ncccn2)CC1,0.652
13,COc1cc(C(O)C2C=CC3C(=O)N(Cc4ccccc4)C(=O)C3N2n2cnnc2)cc(OC)c1OC (centres undefined),0.683
14,CCCCC=C[C@@H](NC(=O)c1ccccc1)c1ccccc1,0.128
15,COc1ccc([Si](C)(C)[C@@H]2[C@@H](CC(=O)N3Cc4ccccc4C[C@H]3CO)O[C@]3(C(=O)N(c4ccccc4)c4ccccc43)[C@H]2C)cc1,1.56
16,CCOC(=O)C1=CCC(c2ccccc2)N(S(=O)(=O)c2ccc([N+](=O)[O-])cc2)C1 (centres undefined),0.331
17,[N-]=[N+]=NCc1ccccc1[C@@H]1OC(c2ccc(OCCCO)cc2)=N[C@]1(Cc1ccccc1N=[N+]=[N-])C(=O)N1CCCCC1,0.133
18,C=CCN1C(=O)[C@]2(O[C@H](CCO)[C@@H]([Si](C)(C)c3ccc(OC)cc3)[C@@H]2C)c2cc(N3C(=O)COc4ccccc43)ccc21,-0.339
19,COCCCNC(=O)[C@@]1(c2ccc([N+](=O)[O-])cc2)CC(=O)N(CC23CC4CC(CC(C4)C2)C3)[C@@H]1c1ccc(CO)cc1I,0.676
20,CC(C)OC(=O)CC(=O)CC(O)c1ccc([N+](=O)[O-])cc1 (centres undefined),0.913
21,CCOC(=O)C1=CCC(c2ccco2)N(S(=O)(=O)c2ccc(C)cc2)C1 (centres undefined),0.55
22,[N-]=[N+]=Nc1ccccc1[C@@H]1OC(c2ccc(OCCCO)cc2)=N[C@]1(Cc1ccccc1)C(=O)NCc1ccccc1,0.662
23,[N-]=[N+]=NCc1ccccc1C[C@@]1(C(=O)N2CCCCC2)N=C(c2ccc(OCCCO)cc2)O[C@@H]1c1ccccc1CN=[N+]=[N-],0.362
24,O=C1C2C=CC(C(O)c3ccc(I)cc3)N(Nc3ccccc3)C2C(=O)N1c1ccccc1 (centres undefined),-0.087
25,CC(C)C(=C=CC[C@@H](O)c1cccc(OCCO)c1)C[C@@H](O)c1ccccn1,-0.84
26,COC(=O)[C@@]1(Cc2ccccc2CN=[N+]=[N-])N=C(c2ccc(OCCCO)cc2)O[C@H]1c1ccccc1,0.0213
27,CCOC(=O)C[C@H]1[C@H](OC(=O)c2cc3ccccc3oc2=O)[C@@H](NC(=O)c2ccc3ccccc3c2)c2cc(OCCCO)ccc2N1C(=O)Cc1ccc(OC)cc1,0.462
28,COC(=O)[C@@]1(Cc2ccc(OC)cc2)[C@H]2c3cc(C(=O)N4CCCC4)n(Cc4cc(C)n(C)n4)c3C[C@H]2CN1C(=O)c1ccccc1,0.544
29,C=C(CCCC)C(=O)CC[C@H](OC(C)=O)c1ccc(OCCO)cc1,-0.822
